In PubChem BioAssay (NCATS):
Several values for one entry are separate records, joined by “and”; a condition that tells them apart may be missing. Equal values may be shown once. Results filed as inconclusive are left out. A number with no mark means an inactive call.

These molecules were tested against Retinoic acid receptor RXR-alpha (Homo sapiens) (UniProt P19793) (assay: qHTS assay for small molecule antagonists of retinoid X receptor alpha signaling (AID 588546; active means well fitted inhibition curve with a large enough effect in the signal ratio, with a control signal flat, not every such curve was filed as active; the % refers to the signal ratio;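 further: cells stimulated with 9-cis-retinoic acid as agonist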)). Settings: HEK293T RXRa-UAS-bla, beta-lactamase ratio, antagonist mode.
Chain of Retinoic acid receptor RXR-alpha (Homo sapiens) (P19793 whole entry, looked up): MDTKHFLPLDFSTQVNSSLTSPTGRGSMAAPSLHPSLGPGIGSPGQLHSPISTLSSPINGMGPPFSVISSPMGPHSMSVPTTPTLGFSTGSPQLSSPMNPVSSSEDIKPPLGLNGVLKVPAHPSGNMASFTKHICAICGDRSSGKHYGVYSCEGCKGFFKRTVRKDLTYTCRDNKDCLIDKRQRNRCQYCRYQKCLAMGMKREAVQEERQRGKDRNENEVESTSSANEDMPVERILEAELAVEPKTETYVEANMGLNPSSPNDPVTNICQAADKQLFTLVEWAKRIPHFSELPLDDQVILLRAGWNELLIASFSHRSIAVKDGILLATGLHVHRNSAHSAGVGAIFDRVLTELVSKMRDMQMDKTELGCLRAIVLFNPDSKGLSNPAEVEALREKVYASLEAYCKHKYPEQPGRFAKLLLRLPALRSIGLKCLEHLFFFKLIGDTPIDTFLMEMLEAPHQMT
Method in brief: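 Beta-lactamase reporter inhibition, read as CCF4 fluorescence ratio (ex 405, em 460/530 nm) after 2 h at RT. HEK293T UAS-bla cells, 2500/well, were stimulated with 9-cis-RA at 500 or 100 nM final alongside test compound for 18 h at 37 C.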
On the % scale 0 is the no-effect control and ±100 the full control effect.

SMILES	max response
Nc1cc([N+](=O)[O-])ccc1C(=O)O	19.8% and -9.41%
CC(O)COC(C)(C)C (stereo unspecified)	-2.68%
CCC(C)(C)C	11.7%

These molecules were tested against Thyroid hormone receptor beta (Homo sapiens) (UniProt P10828) (assay: qHTS assay for small molecule antagonists of thyroid hormone receptor beta signaling (AID 588547; active means well fitted inhibition curve with a large enough effect in the signal ratio, with a control signal flat, not every such curve was filed as active; the % refers to the signal ratio;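 further: cells stimulated with 0.4 nM T3 agonist during compound exposure; series mostly up to about 77 µM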)). Settings: TR-UAS-bla HEK293, beta-lactamase ratio, antagonist mode, 18 h.
Chain of Thyroid hormone receptor beta (Homo sapiens) (P10828 whole entry, looked up): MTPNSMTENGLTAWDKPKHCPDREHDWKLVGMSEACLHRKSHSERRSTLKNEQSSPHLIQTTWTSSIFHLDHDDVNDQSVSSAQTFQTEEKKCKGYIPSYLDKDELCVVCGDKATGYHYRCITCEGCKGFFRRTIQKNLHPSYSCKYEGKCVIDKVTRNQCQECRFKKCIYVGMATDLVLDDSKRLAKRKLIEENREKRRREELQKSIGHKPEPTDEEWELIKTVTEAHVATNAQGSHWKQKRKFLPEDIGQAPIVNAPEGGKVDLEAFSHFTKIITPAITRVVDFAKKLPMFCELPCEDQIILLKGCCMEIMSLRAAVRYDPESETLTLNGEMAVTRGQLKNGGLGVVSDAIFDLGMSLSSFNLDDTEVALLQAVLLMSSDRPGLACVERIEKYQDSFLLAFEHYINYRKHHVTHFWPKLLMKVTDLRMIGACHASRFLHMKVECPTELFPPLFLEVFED
Method in brief: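 Inhibition of T3-driven (0.4nM final) beta-lactamase reporter activity was measured over 0.59 nM to 92 uM compound after 18 h at 37 C. The cells were GripTite HEK293 TR-UAS-bla in charcoal/dextran-stripped serum, with CCF4 ratio read-out and IC50 from Hill fits.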

SMILES	activity change % (negative = inhibition)
CC(C)=C1CCC(C)CC1=O (stereo unspecified)	-6.39%
O=C(O)c1ccc(C(=O)O)cc1	-2.68% and 4.87%
CCOc1ccccc1N	-11.6%
CC(C)(O)CCC(C)(C)O	4.09%
C=C(C)OC(C)=O	24.9%
CC(=O)c1cc(C)oc1C	-4.91%
CC(N)CN (stereo unspecified)	-4.82%
O=C1NC(=O)c2cc([N+](=O)[O-])ccc21	2.64%
CCC1CO1 (stereo unspecified)	-15.4%
CCNS(=O)(=O)c1ccc(C)cc1	-4.68%
Nc1cccc([N+](=O)[O-])c1	-4.44%
Nc1ccccc1[N+](=O)[O-]	-6.45%
Nc1c(Cl)cc(Cl)cc1Cl	14.8%
COC(=O)CC#N	2.83%
Cc1ccccc1C(=O)O	-4.62%
CO[Si](CCCNCCC[Si](OC)(OC)OC)(OC)OC	-0.795%
CC1(N)CCC(C(C)(C)N)CC1 (stereo unspecified)	-1.11%
C=Cc1ccccn1	-28.4%
CCCCCCO	4.77%
CCC(C)O (stereo unspecified)	-7.82%
CC(O)CC(C)O (stereo unspecified)	-2.07%
CCCCCCCCC	13.2%
CCN(CC)c1cccc(O)c1	4.53%
